According to PubChem BioAssay:
Activity calls are given as the source filed them. Unless noted, how the calls were made is not given here.

What was measured:
[1] = compounds binding Alexa647 anti-His antibody – biochemical, small-molecule microarray, 635 nm fluorescence, artefact control for SMM control protein annotation, primary screen (AID 1128); settings: higher = more signal;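 further: score merges feature fluorescence with signal-to-noise for each printed compound spot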
[2] = tested on: Human papillomavirus type 1a E7 protein (residues 1-88); assay: HPV1a E7 small-molecule binders, primary screen, biochemical, small-molecule microarray, residues 1-88, 635 nm (AID 1129); settings: small-molecule microarray binding, fluorescence 635 nm; higher = more signal
[3] = biological target: Focal adhesion kinase 1 (Homo sapiens) (UniProt Q05397); assay: PTK2 protein binding on printed compound slides – biochemical, small-molecule microarray, 635/667 nm fluorescence, BSA, DTT, primary screen (AID 1130); settings: 635 nm fluorescence, higher = more signal;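 further: composite of spot emission at 667 nm and signal to noise over triplicate slides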
Sequence of Focal adhesion kinase 1 (Homo sapiens) (Q05397 whole entry, looked up): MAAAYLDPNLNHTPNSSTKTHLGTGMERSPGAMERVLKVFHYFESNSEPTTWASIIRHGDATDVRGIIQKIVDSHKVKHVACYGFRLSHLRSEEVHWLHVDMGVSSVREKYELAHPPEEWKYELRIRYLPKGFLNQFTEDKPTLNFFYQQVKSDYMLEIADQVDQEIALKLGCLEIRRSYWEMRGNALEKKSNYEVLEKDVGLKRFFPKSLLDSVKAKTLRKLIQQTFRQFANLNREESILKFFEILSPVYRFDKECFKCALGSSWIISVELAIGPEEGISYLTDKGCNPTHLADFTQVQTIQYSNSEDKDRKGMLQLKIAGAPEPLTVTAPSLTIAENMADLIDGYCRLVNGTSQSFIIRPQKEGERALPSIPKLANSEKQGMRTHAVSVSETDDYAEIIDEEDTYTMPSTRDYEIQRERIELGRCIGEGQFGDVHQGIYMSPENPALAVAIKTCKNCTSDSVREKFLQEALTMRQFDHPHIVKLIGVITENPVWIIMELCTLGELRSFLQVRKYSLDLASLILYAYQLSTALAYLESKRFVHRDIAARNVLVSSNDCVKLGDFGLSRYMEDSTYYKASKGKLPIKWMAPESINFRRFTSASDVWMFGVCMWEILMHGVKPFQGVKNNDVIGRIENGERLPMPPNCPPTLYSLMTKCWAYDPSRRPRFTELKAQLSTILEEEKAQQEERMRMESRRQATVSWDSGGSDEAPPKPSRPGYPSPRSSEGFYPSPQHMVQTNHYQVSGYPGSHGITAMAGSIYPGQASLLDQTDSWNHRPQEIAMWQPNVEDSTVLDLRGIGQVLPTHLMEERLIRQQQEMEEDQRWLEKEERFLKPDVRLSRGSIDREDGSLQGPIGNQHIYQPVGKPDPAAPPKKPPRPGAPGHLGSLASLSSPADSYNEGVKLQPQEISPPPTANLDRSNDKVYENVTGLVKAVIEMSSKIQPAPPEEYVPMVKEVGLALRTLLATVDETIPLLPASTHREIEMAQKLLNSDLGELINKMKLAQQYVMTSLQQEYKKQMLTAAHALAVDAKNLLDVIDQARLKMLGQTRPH

[4] = tested on: Fibrinogen (Alexa647-labelled); assay: Alexa647-fibrinogen binding to printed small molecules – biochemical, small-molecule microarray, 635/667 nm fluorescence, artefact control for SMM control-protein annotation, profiling panel (AID 1131); settings: fibrinogen-A647 binding fluorescence, higher = more signal;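 further: z-score merges 667 nm fluorescence with per-spot signal-to-noise over triplicate slides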
[5] = biological target: Follistatin (Homo sapiens) (UniProt P19883); assay: FST protein binding to printed compounds – biochemical, small-molecule microarray, 635/667 nm fluorescence, primary screen (AID 1132); settings: 635 nm fluorescence, higher = more signal
Sequence of Follistatin (Homo sapiens) (P19883 whole entry, looked up): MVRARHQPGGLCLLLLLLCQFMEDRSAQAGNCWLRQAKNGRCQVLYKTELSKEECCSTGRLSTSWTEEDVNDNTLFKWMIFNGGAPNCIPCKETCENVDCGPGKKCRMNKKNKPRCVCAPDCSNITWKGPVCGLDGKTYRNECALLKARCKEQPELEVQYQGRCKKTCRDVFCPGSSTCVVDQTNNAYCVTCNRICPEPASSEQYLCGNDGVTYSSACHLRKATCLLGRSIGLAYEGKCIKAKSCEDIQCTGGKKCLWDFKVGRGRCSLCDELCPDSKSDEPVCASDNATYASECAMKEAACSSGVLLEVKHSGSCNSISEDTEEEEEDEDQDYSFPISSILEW

[6] = biological target: Fibroblast growth factor 2 (Homo sapiens) (UniProt P09038); assay: basic fibroblast growth factor binding to printed compounds – biochemical, small-molecule microarray, 635/667 nm fluorescence, primary screen (AID 1133); settings: FGF2, fluorescence 635/667, higher = more signal
Sequence of Fibroblast growth factor 2 (Homo sapiens) (P09038 whole entry, looked up): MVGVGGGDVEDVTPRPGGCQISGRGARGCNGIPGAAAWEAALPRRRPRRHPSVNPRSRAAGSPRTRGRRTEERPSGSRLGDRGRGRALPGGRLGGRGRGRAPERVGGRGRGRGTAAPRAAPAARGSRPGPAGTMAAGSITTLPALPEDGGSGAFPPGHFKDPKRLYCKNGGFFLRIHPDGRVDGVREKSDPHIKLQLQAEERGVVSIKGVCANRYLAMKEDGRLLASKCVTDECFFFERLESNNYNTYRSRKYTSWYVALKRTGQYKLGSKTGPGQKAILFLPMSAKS

[7] = JC-1 mitochondrial potential readout, lung cancer cells – cell-based, A549, JC-1 fluorescence, basal, 24 h, 100 nL, profiling panel (AID 1138); settings: higher = more signal;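 further: A549 lung adenocarcinoma cells under basal conditions with no added stimulus; test concentration not given here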
Lefty1 = Lefty1 protein binding to printed compounds – biochemical, small-molecule microarray, 635/667 nm fluorescence, primary screen (AID 1139); settings: fluorescence 635/667, higher = more signal
[8] = tested on: wheat germ agglutinin (Triticum aestivum), Alexa647-labelled; assay: Alexa647-WGA lectin binding to printed small molecules – biochemical, small-molecule microarray, 635/667 nm fluorescence, artefact control for SMM control-protein annotation, profiling panel (AID 1140); settings: WGA-A647 binding, 635 nm fluorescence, higher = more signal;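 further: score merges 667 nm feature emission with signal to noise over triplicate slides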
[9] = biological target: Luciferin 4-monooxygenase (Photinus pyralis) (UniProt P08659); assay: inhibition of purified Photinus pyralis luciferase – biochemical, luminescence, purified enzyme, 2006 set, primary screen (AID 1141); settings: purified firefly luciferase, SteadyGlo luminescence, 30 min; higher = more signal, called active from +8 up or from −8 down;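 further: cell-free assay with purified firefly luciferase at 100 ng per well in PBS; test concentration not given here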
Sequence of Luciferin 4-monooxygenase (Photinus pyralis) (P08659 whole entry, looked up): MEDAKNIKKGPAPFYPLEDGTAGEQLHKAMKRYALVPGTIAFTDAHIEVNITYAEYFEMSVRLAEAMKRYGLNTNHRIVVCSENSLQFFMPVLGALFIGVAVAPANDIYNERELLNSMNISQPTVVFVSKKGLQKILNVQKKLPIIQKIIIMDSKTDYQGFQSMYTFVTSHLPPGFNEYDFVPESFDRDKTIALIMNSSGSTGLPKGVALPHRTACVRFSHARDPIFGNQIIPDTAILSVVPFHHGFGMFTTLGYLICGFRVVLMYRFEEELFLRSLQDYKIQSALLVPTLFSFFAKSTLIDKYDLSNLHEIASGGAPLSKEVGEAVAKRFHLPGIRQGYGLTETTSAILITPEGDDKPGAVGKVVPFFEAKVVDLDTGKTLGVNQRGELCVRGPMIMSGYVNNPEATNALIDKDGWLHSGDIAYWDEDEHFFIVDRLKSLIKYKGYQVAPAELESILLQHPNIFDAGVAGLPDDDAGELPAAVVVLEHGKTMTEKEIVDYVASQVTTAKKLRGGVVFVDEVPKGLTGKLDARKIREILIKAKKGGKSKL

[10] = tested on: Wnt5a (protein binding on small-molecule microarray); assay: small molecules binding Wnt5a protein – biophysical, small-molecule microarray, 635/667 nm fluorescence, primary screen (AID 1142); settings: 635 nm fluorescence, higher = more signal;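 further: fluorescence read at 667 nm with signal to noise per printed feature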
[11] = ATP-based viability of Huh7 replicon cells – cell-based, CellTiter-Glo luminescence, basal, 48 h, cytotoxicity control for HCV replication inhibitor project, primary screen (AID 1143); settings: higher = more signal, called active from +8 up or from −8 down;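 further: Huh7 hepatoma cells carrying a hepatitis C replication reporter with no stimulus; test concentration not given here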
[12] = Pseudomonas biofilm growth suppression – PAO1 strain, BacTiter-Glo luminescence, LB-PBS, primary screen (AID 1144); settings: P. aeruginosa PAO1 biofilm, 12 h, higher = more signal
[13] = basal CRE-LacZ reporter activity in PC12 – cell-based, unstimulated, primary screen (AID 1145); settings: no forskolin, luminescence, 4.5 h, higher = more signal, called active from +8 up or from −8 down
[14] = forskolin-driven CRE-LacZ activity in PC12 – cell-based, CRE-LacZ reporter, forskolin-stimulated, primary screen (AID 1146); settings: luminescence, 4.5 h, higher = more signal, called active from +8 up or from −8 down;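 further: PC12 cells with 6xCRE LacZ reporter stimulated by forskolin 10 µM; beta-galactosidase reporter signal reflecting CREB driven transcription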
[15] = biological target: Streptavidin (Streptomyces avidinii) (UniProt P22629); assay: compounds binding control protein streptavidin – biophysical, small-molecule microarray, 635/667 nm fluorescence, artefact control for SMM compound annotation, primary screen (AID 1147); settings: higher = more signal;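 further: signal reflects streptavidin binding to arrayed compounds as a control protein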
Sequence of Streptavidin (Streptomyces avidinii) (P22629 whole entry, looked up): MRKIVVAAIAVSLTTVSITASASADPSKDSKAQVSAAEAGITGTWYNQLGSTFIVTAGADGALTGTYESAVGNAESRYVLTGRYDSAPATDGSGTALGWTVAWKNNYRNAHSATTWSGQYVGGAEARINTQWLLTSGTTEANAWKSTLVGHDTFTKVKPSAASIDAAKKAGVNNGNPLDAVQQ

[16] = probe aInhba binding on compound microarray – biochemical, small-molecule microarray, 635/667 nm fluorescence, primary screen (AID 1148); settings: higher = more signal;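 further: score merges 667nm spot fluorescence with signal-to-noise for antibody binding to printed compounds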
Torsin-1A (Homo sapiens) [17] = biological target: Torsin-1A (Homo sapiens) (UniProt O14656); assay: TOR1A wild-type binding on microarray – cell lysate, small-molecule microarray, lysate, 635/667 nm, primary screen (AID 1149); settings: COS7 hTOR1A-WT lysate, 635 nm fluorescence, higher = more signal
Sequence of Torsin-1A (Homo sapiens) (O14656 whole entry, looked up): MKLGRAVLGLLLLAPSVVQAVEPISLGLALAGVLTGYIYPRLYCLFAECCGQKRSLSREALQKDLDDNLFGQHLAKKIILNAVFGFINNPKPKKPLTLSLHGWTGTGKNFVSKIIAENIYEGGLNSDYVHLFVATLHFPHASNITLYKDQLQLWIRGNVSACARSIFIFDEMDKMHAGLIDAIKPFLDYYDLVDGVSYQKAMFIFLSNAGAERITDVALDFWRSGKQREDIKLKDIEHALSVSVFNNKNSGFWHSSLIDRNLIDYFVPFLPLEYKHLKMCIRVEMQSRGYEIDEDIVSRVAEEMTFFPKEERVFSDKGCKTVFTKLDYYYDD

Torsin-1A (Homo sapiens) [18] = biological target: Torsin-1A (Homo sapiens) (UniProt O14656); assay: torsin A mutant lysate binding on microarrays – cell lysate, small-molecule microarray, COS7 lysate, 635/667 nm fluorescence, primary screen (AID 1150); settings: COS7 hTOR1A mutant lysate, 635 nm fluorescence, higher = more signal;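 further: score pools 667 nm emission and signal to noise measuring lysate protein binding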
[19] = tested on: Sonic hedgehog protein (Shh); assay: Sonic hedgehog microarray binding compounds – biochemical, small-molecule microarray, 635/667 nm fluorescence, primary screen (AID 1151); settings: 635 nm fluorescence, higher = more signal;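 further: Shh protein binding to compounds spotted on small-molecule microarray slides; score combines spot fluorescence intensity with signal-to-noise across triplicate slides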

Row | Compound | composite z-score [1] | composite z-score [2] | composite z-score [3] | composite z-score [4] | composite z-score [5] | composite z-score [6] | z-score [7] | composite z-score (Lefty1) | composite z-score [8] | z-score [9] | composite z-score [10] | z-score [11] | z-score [12] | z-score [13] | z-score [14] | composite z-score [15] | composite z-score [16] | composite z-score (Torsin-1A (Homo sapiens) [17]) | composite z-score (Torsin-1A (Homo sapiens) [18]) | composite z-score [19]
1 | CC(CO)N1C(=O)[C@@H]2C3C(=O)OCCC/C=C\[C@H]3OC23C=CCN(C(C)(C)C)C(=O)[C@@H]13 (stereo not given in full) | -0.286 | -0.615 | -0.05 | -0.47 | 0.122 | -0.0209 | -0.0344 | 0.476 | -0.452 | -0.562 (inactive) | -0.221 | 0.559 (inactive) | -0.818 (inactive) | -0.488 (inactive) | 0.636 (inactive) | -0.221 | -0.128 | 1.17 | 2.21 | 0.777
2 | CN(C)CCCC[C@@H]1NC(=O)[C@H]2C[C@@H](C(=O)NCCCCCCN)[C@@H](c3ccc(O)cc3)N2C1=O | 2.07 | 1.09 | 0.333 | 0.977 | 1.41 | 1.82 | 0.462 | 1.67 | 1.03 | 0.498 (inactive) | 0.538 | 0.181 (inactive) | 0.523 (inactive) | -0.256 (inactive) | -0.139 (inactive) | 1.28 | 0.308 | 1.13 | 0.755 | 2.03
3 | CC(C)C(=C=CC[C@@H](O)c1ccc(OCCO)cc1)C[C@@H](O)COCc1ccccc1 | -0.547 | 0.948 | 0.0144 | 0.602 | 1.36 | 1.46 | 0.922 | 1.58 | 0.225 | -1.3 (inactive) | 0.13 | -2.24 (inactive) | -0.933 (inactive) | 6.97 (inactive) | -1.23 (inactive) | -0.0104 | -0.0762 | -0.372 | -0.208 | 2.09
4 | COC(=O)[C@H](Cc1ccccc1)N[C@@H](/C=C/C1CC1)[C@H](O)Cc1ccccc1 | -0.477 | -0.236 | -0.415 | 0.475 | -0.405 | -0.489 | -0.349 | -0.21 | 0.319 | 0.702 (inactive) | 1.2 | -0.389 (inactive) | 0.186 (inactive) | 1.31 (inactive) | 0.15 (inactive) | 0.648 | -0.231 | 0.324 | 0.341 | -0.21
5 | COC(=O)C(CC#Cc1ccc2c(c1)[C@]1(C(=O)N2)[C@H](c2ccc(OCCO)cc2)N2[C@H](c3ccccc3)[C@H](c3ccccc3)OC(=O)[C@H]2[C@@H]1C(=O)N1CCc2cc(OC)c(OC)cc2C1)C(=O)OC | 0.857 | 1.2 | 0.343 | 1 | 1.41 | 1.57 | -1.26 | 1.36 | 0.423 | -0.465 (inactive) | 0.714 | -0.6 (inactive) | 0.188 (inactive) | -0.0688 (inactive) | 2.19 (inactive) | 1.52 | 0.542 | 0.668 | 0.623 | 1.91
